Measured values taken from PMC5540273 (PLoS ONE, 2017).

Experiments:
Settings in all cases: concentration: 1 μM, replicates: in singlicate; n = 1
[1] = tested on: SRPK3
[2] = tested on: STK16
[3] = tested on: STK33
[4] = tested on: STK35
[5] = tested on: STK36
[6] = tested on: STK39
[7] = tested on: SYK
[8] = tested on: SgK110
[9] = tested on: T1, TAK1
T1 construct: gene MAP3K7

[10] = tested on: TAOK1
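Further: KINOMEscan kinase panel screen.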

COc1cc2c(cc1OC[C@@H](O)CO)ncc1c3ccc(C#N)cc3[nH]c21
%Inh [1]: 25%
%Inh [2]: 0%
%Inh [3]: 36%
%Inh [4]: 0%
%Inh [5]: 0%
%Inh [6]: 0%
%Inh [7]: 0%
%Inh [8]: 0%
%Inh [9]: 81%
%Inh [10]: 0%

NS(=O)(=O)CCc1cccc(Nc2nccc(-c3c(-c4cccc(NC(=O)c5c(F)cccc5F)c4)nn4ccccc34)n2)c1 [GSK336735]
%Inh [1]: 55%
%Inh [2]: 28%
%Inh [3]: 0%
%Inh [4]: 90.7%
%Inh [5]: 99.9%
%Inh [6]: 1%
%Inh [7]: 74%
%Inh [8]: 0%
%Inh [9]: 27%
%Inh [10]: 73%

COCCNC(=O)c1ccc(-c2cc(C(=O)NC3CC3)cc(F)c2C)cc1 [GW868318]
%Inh [1]: 20%
%Inh [2]: 0%
%Inh [3]: 10%
%Inh [4]: 0%
%Inh [5]: 2%
%Inh [6]: 16%
%Inh [7]: 1%
%Inh [8]: 21%
%Inh [9]: 14%
%Inh [10]: 29%

CCc1nc(-c2cccc(C)c2)c(-c2ccnc(NCc3ccccc3)c2)s1
%Inh [1]: 0%
%Inh [2]: 19%
%Inh [3]: 0%
%Inh [4]: 0%
%Inh [5]: 0%
%Inh [6]: 0%
%Inh [7]: 0%
%Inh [8]: 22%
%Inh [9]: 0%
%Inh [10]: 0%

Cc1cn2c(=O)cc(N3CCOCC3)nc2n1Cc1cccc(Cl)c1Cl [GSK2334006]
%Inh [1]: 0%
%Inh [2]: 14%
%Inh [3]: 4%
%Inh [4]: 3%
%Inh [5]: 0%
%Inh [6]: 17%
%Inh [7]: 21%
%Inh [8]: 0%
%Inh [9]: 0%
%Inh [10]: 0%

COc1ccc(Nc2ncc(C#N)c(Nc3ccccc3C(N)=O)n2)cc1N1CCN(C)CC1.Cl [GSK1558669]
%Inh [1]: 100%
%Inh [2]: 98.3%
%Inh [3]: 99.2%
%Inh [4]: 99.3%
%Inh [5]: 99.5%
%Inh [6]: 100%
%Inh [7]: 98.6%
%Inh [8]: 66%
%Inh [9]: 100%
%Inh [10]: 86%

O=C(NCCNc1ccnc(Nc2ccc(F)cc2)n1)c1cc2ccccc2s1 [GSK1379874]
%Inh [1]: 0%
%Inh [2]: 5%
%Inh [3]: 0%
%Inh [4]: 0%
%Inh [5]: 0%
%Inh [6]: 0%
%Inh [7]: 36%
%Inh [8]: 0%
%Inh [9]: 0%
%Inh [10]: 0%

CSc1ccc(-c2cc3ncnc(SCC(=O)O)c3s2)cc1
%Inh [1]: 0%
%Inh [2]: 2%
%Inh [3]: 8%
%Inh [4]: 0%
%Inh [5]: 0%
%Inh [6]: 0%
%Inh [7]: 15%
%Inh [8]: 0%
%Inh [9]: 18%
%Inh [10]: 0%

c1ccc(-c2cc(-c3c[nH]nc3-c3ccccn3)ccn2)cc1 [GW576604]
%Inh [1]: 0%
%Inh [2]: 0%
%Inh [3]: 8%
%Inh [4]: 0%
%Inh [5]: 0%
%Inh [6]: 2%
%Inh [7]: 6%
%Inh [8]: 0%
%Inh [9]: 16%
%Inh [10]: 0%

O=C(Nc1cccc(-c2nn3ncccc3c2-c2ccnc(Nc3cccc(C(F)(F)F)c3)n2)c1)c1c(F)cccc1F [GSK299495]
%Inh [1]: 0%
%Inh [2]: 3%
%Inh [3]: 0%
%Inh [4]: 54%
%Inh [5]: 99%
%Inh [6]: 15%
%Inh [7]: 68%
%Inh [8]: 0%
%Inh [9]: 0%
%Inh [10]: 44%

Cl.Nc1ncnc2occ(-c3ccc(NC(=O)Nc4cc(C(F)(F)F)ccc4F)cc3)c12 [SB-707548]
%Inh [1]: 0%
%Inh [2]: 8%
%Inh [3]: 87%
%Inh [4]: 37%
%Inh [5]: 0%
%Inh [6]: 14%
%Inh [7]: 68%
%Inh [8]: 0%
%Inh [9]: 98.6%
%Inh [10]: 13%

COc1ccc(COc2cc(-n3cnc4ccccc43)sc2C(N)=O)cc1 [GSK1024304]
%Inh [1]: 17%
%Inh [2]: 0%
%Inh [3]: 13%
%Inh [4]: 0%
%Inh [5]: 0%
%Inh [6]: 0%
%Inh [7]: 26%
%Inh [8]: 0%
%Inh [9]: 0%
%Inh [10]: 0%

COc1ccc(Nc2nccc(N3CCC(NC(=O)Nc4cc(C)ccc4C)C3)n2)cc1 (stereo not drawn) [GSK1379741]
%Inh [1]: 0%
%Inh [2]: 7%
%Inh [3]: 0%
%Inh [4]: 0%
%Inh [5]: 100%
%Inh [6]: 9%
%Inh [7]: 0%
%Inh [8]: 0%
%Inh [9]: 0%
%Inh [10]: 0%

CC(C)Oc1ccc2c(-c3ccnc(Nc4ccc(N5CCN(C)CC5)cc4)n3)cnn2n1 [GW696155]
%Inh [1]: 79%
%Inh [2]: 98.8%
%Inh [3]: 81%
%Inh [4]: 45%
%Inh [5]: 70%
%Inh [6]: 89%
%Inh [7]: 10%
%Inh [8]: 29%
%Inh [9]: 56%
%Inh [10]: 76%

CN1c2ccc(CNc3ccc(F)cc3)cc2-c2c(cnn2C)S1(=O)=O
%Inh [1]: 0%
%Inh [2]: 0%
%Inh [3]: 0%
%Inh [4]: 0%
%Inh [5]: 0%
%Inh [6]: 0%
%Inh [7]: 27%
%Inh [8]: 0%
%Inh [9]: 0%
%Inh [10]: 0%

O=C(NCCNc1ccnc(Nc2ccc(F)cc2)n1)Nc1ccccc1F [GSK1379880]
%Inh [1]: 2%
%Inh [2]: 4%
%Inh [3]: 0%
%Inh [4]: 0%
%Inh [5]: 48%
%Inh [6]: 3%
%Inh [7]: 26%
%Inh [8]: 55%
%Inh [9]: 0%
%Inh [10]: 0%

O=C(NCCCN1CCOCC1)c1cccc(Nc2nccc(Nc3ccc(Oc4ccccc4)cc3)n2)c1 [GW663929]
%Inh [1]: 0%
%Inh [2]: 64%
%Inh [3]: 10%
%Inh [4]: 34%
%Inh [5]: 33%
%Inh [6]: 23%
%Inh [7]: 0%
%Inh [8]: 0%
%Inh [9]: 19%
%Inh [10]: 0%

Fc1ccc(-c2nn3c(OCC(F)(F)F)cccc3c2-c2ccncc2)cc1 [GW514784]
%Inh [1]: 0%
%Inh [2]: 3%
%Inh [3]: 0%
%Inh [4]: 0%
%Inh [5]: 0%
%Inh [6]: 3%
%Inh [7]: 1%
%Inh [8]: 0%
%Inh [9]: 6%
%Inh [10]: 0%

Cc1c2ccc(N(C)c3ccnc(Nc4cccc(S(N)(=O)=O)c4)n3)cc2nn1Cc1ccccc1.Cl.Cl [GW787226]
%Inh [1]: 2%
%Inh [2]: 55%
%Inh [3]: 0%
%Inh [4]: 0%
%Inh [5]: 39%
%Inh [6]: 0%
%Inh [7]: 60%
%Inh [8]: 2%
%Inh [9]: 4%
%Inh [10]: 0%

O=c1cc(N2CCOCC2)nc2n(Cc3cccc(C(F)(F)F)c3)ccn12 [GSK2297543]
%Inh [1]: 0%
%Inh [2]: 0%
%Inh [3]: 0%
%Inh [4]: 0%
%Inh [5]: 0%
%Inh [6]: 0%
%Inh [7]: 27%
%Inh [8]: 0%
%Inh [9]: 0%
%Inh [10]: 0%

CN(C1=C(c2ccccc2)C(=O)NC1=O)c1ccccc1 [SB-334860]
%Inh [1]: 0%
%Inh [2]: 14%
%Inh [3]: 0%
%Inh [4]: 3%
%Inh [5]: 0%
%Inh [6]: 5%
%Inh [7]: 32%
%Inh [8]: 0%
%Inh [9]: 18%
%Inh [10]: 0%

N#Cc1ccc(-c2cc(-c3c[nH]nc3-c3ccccn3)ccn2)cc1 [GW693028]
%Inh [1]: 14%
%Inh [2]: 0%
%Inh [3]: 4%
%Inh [4]: 0%
%Inh [5]: 0%
%Inh [6]: 16%
%Inh [7]: 5%
%Inh [8]: 5%
%Inh [9]: 0%
%Inh [10]: 0%

COc1cc(Nc2nccc(N3CCC(NC(=O)c4cccc(NC(C)=O)c4)C3)n2)cc(OC)c1OC (stereo not drawn) [GSK1379754]
%Inh [1]: 16%
%Inh [2]: 64%
%Inh [3]: 2%
%Inh [4]: 0%
%Inh [5]: 0%
%Inh [6]: 0%
%Inh [7]: 39%
%Inh [8]: 2%
%Inh [9]: 0%
%Inh [10]: 0%

Fc1ccc(-c2ncn(CCCN3CCOCC3)c2-c2cccnc2)cc1 [SB-211743]
%Inh [1]: 0%
%Inh [2]: 0%
%Inh [3]: 0%
%Inh [4]: 1%
%Inh [5]: 0%
%Inh [6]: 0%
%Inh [7]: 32%
%Inh [8]: 17%
%Inh [9]: 0%
%Inh [10]: 0%

CC(C)(C)n1cnc2c(N)ncnc21 [SKF-97359]
%Inh [1]: 0%
%Inh [2]: 0%
%Inh [3]: 0%
%Inh [4]: 0%
%Inh [5]: 0%
%Inh [6]: 0%
%Inh [7]: 0%
%Inh [8]: 85%
%Inh [9]: 22%
%Inh [10]: 0%

Cc1nnc(-c2ccc3ncc(-c4ccc(S(C)=O)cc4)n3c2)o1 (stereo not drawn)
%Inh [1]: 0%
%Inh [2]: 0%
%Inh [3]: 1%
%Inh [4]: 1%
%Inh [5]: 9%
%Inh [6]: 25%
%Inh [7]: 0%
%Inh [8]: 0%
%Inh [9]: 8%
%Inh [10]: 0%

NCC(NC(=O)c1cc(-c2cn[nH]c2)c(-c2ccnc3[nH]ccc23)s1)c1ccccc1.O=C(O)C(F)(F)F.O=C(O)C(F)(F)F (stereo not drawn) [GSK1325775]
%Inh [1]: 37%
%Inh [2]: 46%
%Inh [3]: 79%
%Inh [4]: 0%
%Inh [5]: 0%
%Inh [6]: 9%
%Inh [7]: 0%
%Inh [8]: 66%
%Inh [9]: 78%
%Inh [10]: 91.9%

COc1ccc(Nc2nccc(N3CCC(NC(=O)Nc4cccc(C(C)=O)c4)C3)n2)cc1 (stereo not drawn) [GSK1379731]
%Inh [1]: 0%
%Inh [2]: 14%
%Inh [3]: 0%
%Inh [4]: 0%
%Inh [5]: 0%
%Inh [6]: 0%
%Inh [7]: 1%
%Inh [8]: 0%
%Inh [9]: 0%
%Inh [10]: 0%

O=C1Cc2cc(Nc3nc(NCc4cccc(S(=O)(=O)C(F)(F)F)c4)ncc3C(F)(F)F)ccc2N1
%Inh [1]: 6%
%Inh [2]: 0%
%Inh [3]: 7%
%Inh [4]: 3%
%Inh [5]: 0%
%Inh [6]: 5%
%Inh [7]: 6%
%Inh [8]: 22%
%Inh [9]: 5%
%Inh [10]: 0%

COc1cc2ncn(-c3cc(OCc4sccc4Cl)c(C(N)=O)s3)c2cc1OC [GSK448459]
%Inh [1]: 3%
%Inh [2]: 21%
%Inh [3]: 0%
%Inh [4]: 0%
%Inh [5]: 0%
%Inh [6]: 0%
%Inh [7]: 23%
%Inh [8]: 0%
%Inh [9]: 0%
%Inh [10]: 0%

Cn1ccc2ncnc(Oc3ccc(NC(=O)Nc4ccncc4)c(Cl)c3)c21
%Inh [1]: 0%
%Inh [2]: 10%
%Inh [3]: 0%
%Inh [4]: 0%
%Inh [5]: 5%
%Inh [6]: 100%
%Inh [7]: 3%
%Inh [8]: 30%
%Inh [9]: 0%
%Inh [10]: 0%

Nc1nccc(-c2c(-c3ccc(F)cc3)ncn2C2CCN(CC(F)(F)F)CC2)n1 [SB-236560]
%Inh [1]: 6%
%Inh [2]: 0%
%Inh [3]: 0%
%Inh [4]: 0%
%Inh [5]: 26%
%Inh [6]: 0%
%Inh [7]: 0%
%Inh [8]: 0%
%Inh [9]: 21%
%Inh [10]: 0%

N#Cc1c(N2CCOCC2)sc(-c2ccn[nH]2)c1-c1ccc(Cl)cc1
%Inh [1]: 0%
%Inh [2]: 33%
%Inh [3]: 10%
%Inh [4]: 0%
%Inh [5]: 0%
%Inh [6]: 17%
%Inh [7]: 16%
%Inh [8]: 0%
%Inh [9]: 14%
%Inh [10]: 0%
